The whole screen tested about 2,400 compounds, of which about 580 (24%) were called active.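 Rule for the calls: active = activity change at or above the mean plus 3 SD of buffer wells without dofetilide, per plate; inactive = the rest.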 A selection follows.

The values that follow come from PubChem BioAssay AID1942 (Johns Hopkins Ion Channel Center, 2009).

For this assay, the target named is Potassium voltage-gated channel subfamily KQT member 2 (Rattus norvegicus) (UniProt O88943). The assay is described as follows: rat KCNQ2 channel activation by compounds alone, confirmation, counter-screen for hERG block protector project, cell-based, CHO, FluxOR thallium flux (AID 1942).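 Note: normalized value minus buffer-control mean plus three SD of buffer wells.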 The following applies: CHO-KCNQ2 cells, FluxOR thallium flux fluorescence; at 10 µM; active compounds read high. In general terms: Counterscreens check selectivity or assay interference.
Sequence of Potassium voltage-gated channel subfamily KQT member 2 (Rattus norvegicus) (O88943 whole entry, looked up): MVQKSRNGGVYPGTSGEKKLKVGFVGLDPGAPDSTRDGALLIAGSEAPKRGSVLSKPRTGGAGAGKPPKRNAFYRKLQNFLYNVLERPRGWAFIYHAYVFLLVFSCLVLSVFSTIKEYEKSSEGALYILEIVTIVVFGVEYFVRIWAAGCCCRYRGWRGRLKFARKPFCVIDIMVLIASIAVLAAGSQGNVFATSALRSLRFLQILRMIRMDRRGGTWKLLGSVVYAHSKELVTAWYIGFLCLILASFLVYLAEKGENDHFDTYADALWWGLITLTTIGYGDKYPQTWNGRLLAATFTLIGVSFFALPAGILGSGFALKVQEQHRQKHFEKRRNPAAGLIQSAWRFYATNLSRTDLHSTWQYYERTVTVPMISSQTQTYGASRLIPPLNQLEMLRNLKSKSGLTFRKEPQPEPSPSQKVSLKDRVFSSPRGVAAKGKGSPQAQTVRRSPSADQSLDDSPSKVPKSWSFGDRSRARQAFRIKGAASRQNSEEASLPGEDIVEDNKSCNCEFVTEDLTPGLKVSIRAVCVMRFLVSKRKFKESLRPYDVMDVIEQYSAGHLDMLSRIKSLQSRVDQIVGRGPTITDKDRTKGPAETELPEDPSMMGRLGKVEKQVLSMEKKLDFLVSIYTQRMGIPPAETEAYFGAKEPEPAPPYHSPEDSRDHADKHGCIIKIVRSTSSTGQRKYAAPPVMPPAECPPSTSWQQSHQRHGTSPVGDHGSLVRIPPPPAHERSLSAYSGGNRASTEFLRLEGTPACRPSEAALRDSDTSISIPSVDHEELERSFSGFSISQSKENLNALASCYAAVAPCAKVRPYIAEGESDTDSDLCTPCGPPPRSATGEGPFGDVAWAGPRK
In the case of `CCCn1c(=S)[nH]c2ccc(C(F)(F)F)cc21`, the activity change, less the hit threshold is -3.6% (inactive). In the case of `Cc1nc(SCC(=O)NCC2CCCO2)c2c3c(sc2n1)CCCC3` (stereo not drawn), the activity change, less the hit threshold was 11.1% (active).

With `COc1ccccc1NC(=O)C1CCCN1C(=O)NCc1ccccc1` (stereo not drawn), the activity change, less the hit threshold is -24.2% (inactive). For the compound `COc1ccc(Cl)cc1N(C)C(=O)CCNC(=O)Cn1cnc2ccccc2c1=O`, the activity change, less the hit threshold is -14.6% (inactive). The value for `CCC(=O)NC(=S)NNC(=O)c1ccccc1[N+](=O)[O-]` was -19.6% (inactive); that for `C=CCNC(=S)NC(=O)c1ccc(C)c(Br)c1` was -17.6% (inactive); that for `S=c1nc(-c2ccccc2)[nH]n1-c1ccccc1` was 51.8% (active). For `O=C(CSc1cccc2cccnc12)N/N=C/c1cccnc1`, the activity change, less the hit threshold is -18.6% (inactive). The same measure for `COc1ccc(CC(=O)Nc2ccccc2Oc2ccccc2)cc1`: -0.3% (inactive).

With `Cc1cc(C(=O)Nc2cccc3ccccc23)c(C)o1`, the activity change, less the hit threshold was -28.1% (inactive). The value for `Oc1c(N=NC(=S)Nc2ccccc2F)c2ccccc2n1Cc1cccc(Cl)c1` was -13% (inactive); that for `CC1CCCCC1NC(=S)NC(=O)c1sc2ccccc2c1Cl` (stereo not drawn) was -10% (inactive); that for `Cc1nnc(NC(=O)C2CCCN(S(=O)(=O)c3ccccc3C(F)(F)F)C2)s1` (stereo not drawn) was 4.9% (active). The value for `COc1cccc(OC)c1C(=O)NC(=S)N1CCN(c2ccc(C(F)(F)F)cc2[N+](=O)[O-])CC1` was -33.8% (inactive); that for `O=C(Cc1ccccc1)Nn1c(-c2ccccc2)nc2ccccc2c1=O` was 29.9% (active).

For `S=c1nc(SCc2ccccc2)[nH]c2ccccc12`, the activity change, less the hit threshold was 73.5% (active). The value for `CC(=O)N1CCc2cc(S(=O)(=O)N3c4ccccc4CC3C)ccc21` (stereo not drawn) was -13.9% (inactive). Consider `Cc1ccc(/C=N/Nc2nc(C(C)(C)C)cs2)o1`, for which the activity change, less the hit threshold was -0.3% (inactive).

Consider `Cc1ccc(/C(O)=C2\C(=O)C(=O)N(Cc3cccnc3)C2c2ccccc2[N+](=O)[O-])cc1` (stereo not drawn), for which the activity change, less the hit threshold was -16% (inactive). The same measure for `O=C(O)c1sccc1OCc1ccccc1`: -0.9% (inactive); for `O=C1C2C3C=CC(C4CC34)C2C(=O)N1/N=C/c1ccc(-c2ccc(F)cc2[N+](=O)[O-])o1` (stereo not drawn): -20.9% (inactive).

For `O=C(COc1ccccc1)NC(=S)Nc1ccc2c(c1)Cc1ccccc1-2`, the activity change, less the hit threshold is -19.3% (inactive). The value for `O=C(OCC(=O)N1CCOCC1)c1ccc(Cl)cc1[N+](=O)[O-]` was -13.6% (inactive).

With `CC(C1CC2CCC1C2)n1c(-c2cccs2)n[nH]c1=S` (stereo not drawn), the activity change, less the hit threshold is -7.9% (inactive).

`CCC(=O)N1CCCc2ccccc21`: the activity change, less the hit threshold was -20.5% (inactive). The same measure for `C/C(=C/CCC(C)[C@H]1CC[C@@]2(C)C3=C(CC[C@]12C)[C@@]1(C)CCC(=O)C(C)(C)[C@@H]1CC3)C(=O)O` (stereo partly drawn): -36.3% (inactive); for `CCc1ccc(NC(=O)C(=O)NNC(=O)c2cccc(OC)c2)cc1`: 62.3% (active).

`CCC(=O)Nc1cc(-c2nnc(OC)c3ccccc23)ccc1N1CCOCC1`: the activity change, less the hit threshold was -7.7% (inactive). The same measure for `Cc1ccccc1NC(=O)C(=O)NNC(=O)COc1ccc2ccccc2c1`: 33.6% (active); for `O=C(Nc1ccc(N2CCN(C(=O)c3ccc(Cl)cc3)CC2)cc1)c1ccc([N+](=O)[O-])o1`: -6.1% (inactive). With `S=c1[nH]nc(-c2cccs2)n1/N=C/c1c(Cl)cccc1Cl`, the activity change, less the hit threshold is 13.1% (active). Consider `CCCC(=O)n1nc(-c2ccccc2)nc1N`, for which the activity change, less the hit threshold was -17.9% (inactive). With `CCC1=NN(C(=O)c2ccc(Cl)cc2)C(O)(c2ccccc2)C1` (stereo not drawn), the activity change, less the hit threshold was -23.9% (inactive). On to `O=C(COc1ccc([N+](=O)[O-])cc1)Nc1cccnc1`, for which the activity change, less the hit threshold was -27.2% (inactive). In the case of `CSc1nc(C)c(Cc2ccccc2)c(=O)[nH]1`, the activity change, less the hit threshold was -18.7% (inactive). The value for `CC(C)CSC1=NSC2=NC(=O)/C(=C\c3ccccc3)C(=N)N12` was 1.1% (active); that for `S=C(Nc1ccc(Cl)cc1)c1nc2ccccc2s1` was 7.4% (active).

With `CC(=O)c1ccc(S(=O)(=O)NCc2ccc(C(=O)N(C)CC(=O)Nc3cccc(F)c3)cc2)cc1`, the activity change, less the hit threshold is -9.1% (inactive). The same measure for `Cn1c(=S)[nH]c2sc3c(c2c1=O)CCC(C(C)(C)C)C3` (stereo not drawn): 70.3% (active); for `COc1ccccc1C(=O)NNC(=S)NC(=O)c1sc2ccccc2c1Cl`: 19.7% (active).

As for `Cc1ccc(Cn2nnc3c(=O)n(CC(=O)N4CCCc5ccccc54)cnc32)cc1`, the activity change, less the hit threshold was -14.8% (inactive). Take `Cc1ccsc1/C=C1/SC(=O)N(CC(=O)N2CCCC2)C1=O`: the activity change, less the hit threshold is -18.9% (inactive). The same measure for `CCCn1nnnc1NC(=O)c1cc(Cl)ccc1Cl`: -33.4% (inactive); for `CCOC(=O)c1c(NC(=O)/C=C/c2ccco2)sc(C)c1C`: -12% (inactive).

Take `CC(=O)Nc1ccc(NC(=O)CSc2ncc(C(=O)Nc3ccc(Cl)cc3)c(=O)n2C)cc1`: the activity change, less the hit threshold is -4.1% (inactive). The value for `O=C(NC1CCN(c2ncccn2)CC1)c1c(F)cccc1F` was -9.6% (inactive).

On to `CCOC(=O)c1n[nH]n2c1nc(=S)c1ccccc12`, for which the activity change, less the hit threshold is 49.6% (active). The same measure for `Cc1ccc(NC(=O)c2ccc(CNS(=O)(=O)c3cccc(C(F)(F)F)c3)cc2)cc1`: -15.6% (inactive); for `CS(=O)(=O)N(Cc1ccccc1)c1ccc(C(=O)Nc2ccc(C(N)=O)cc2)cc1`: -23.7% (inactive).

With `CCN(CC(=O)Nc1c(F)cccc1F)C(=O)c1ccc(Cl)c(S(=O)(=O)N2CCCCC2)c1`, the activity change, less the hit threshold is -23.2% (inactive).

Take `CC(C)(C)NC(=O)C(=O)NNC(=O)c1ccc(C(C)(C)C)cc1`: the activity change, less the hit threshold was 27.1% (active). As to `O=[N+]([O-])c1ccc(S(=O)(=O)Nc2ccc(S(=O)(=O)N3CCCC3)cc2)cc1`, the activity change, less the hit threshold is -23.3% (inactive).

Regarding `O=c1c(-c2ccccc2)nc(-c2ccccc2)cn1O`, the activity change, less the hit threshold was 65.1% (active).

Take `CCC(C)Sc1nc2c([nH]c3ccccc32)c(=O)n1C` (stereo not drawn): the activity change, less the hit threshold is -19.6% (inactive). The same measure for `CCCN1CCC(NC(=O)CC2C(=O)NCCN2Cc2cccc(OC)c2)CC1` (stereo not drawn): -17.9% (inactive); for `CCOc1ccc(NC(=O)c2ccc3c(c2)CCN3S(C)(=O)=O)cc1`: -27.8% (inactive); for `CCOC(=O)c1sc(NC(=S)NC(=O)c2cccc(OC)c2)nc1C`: 4.7% (active).

As for `Nc1cccc2c1C(=O)N(CC(=O)NC13CC4CC(CC(C4)C1)C3)C2=O`, the activity change, less the hit threshold is -18.4% (inactive). Regarding `COc1ccccc1/C=C1\SC(=S)N(NS(=O)(=O)c2ccc(C)cc2)C1=O`, the activity change, less the hit threshold was -24.5% (inactive).

On to `COc1ccc(C(=O)CC(=O)C(=O)Nc2ccccc2OC)cc1`, for which the activity change, less the hit threshold was -10.2% (inactive). Regarding `CC(NC(=O)c1ccncc1)C(C)(C)C` (stereo not drawn), the activity change, less the hit threshold is 2.9% (active). As for `CCCCn1nnc(NC(=O)c2ccc(-c3cccc([N+](=O)[O-])c3)o2)n1`, the activity change, less the hit threshold was -21.1% (inactive).

For `C/C(=N\N1CCN(C2c3ccccc3-c3ccccc32)CC1)c1ccncc1`, the activity change, less the hit threshold is -19.2% (inactive). The same measure for `Oc1c(N=NC(=S)Nc2ccccc2F)c2ccccc2n1Cc1ccc(F)cc1`: 2.8% (active); for `Nc1ccc(Cl)c(NC(=O)c2cccs2)c1`: -12.3% (inactive). The value for `CN(C)Cc1c(C(=O)N/N=C/c2ccccc2OCc2c(F)cccc2Cl)nnn1-c1nonc1N` was -28.3% (inactive); that for `COC(=O)c1c(NC(=O)c2ccco2)sc2c1C(C(=O)OC)CC2` (stereo not drawn) was -18.3% (inactive). The same measure for `CC/C(=N\NC(=O)c1nnn(-c2nonc2N)c1-c1cccs1)c1ccccc1`: -13.9% (inactive); for `N#Cc1cccc(NC(=O)c2nc(-c3ccccc3)n(-c3ccccc3)n2)c1`: -22.3% (inactive).

Consider `O=C(Nc1cccnc1)c1ccc(COc2ccccc2Br)o1`, for which the activity change, less the hit threshold is -13.5% (inactive). Turning to `O=C1CC(c2ccco2)CC2=C1C1c3ccccc3C(=O)N1c1ccccc1N2` (stereo not drawn), the activity change, less the hit threshold is -4.8% (inactive). The value for `COc1ccc(C(=O)NCC(=O)OCn2nnc3ccccc3c2=O)cc1OC` was -17.7% (inactive); that for `S=c1nc(COc2ccccc2)[nH]c2ccccc12` was 131% (active). `Cc1c(-c2ccccc2)sc2nc[nH]c(=S)c12`: the activity change, less the hit threshold is 43.6% (active). The value for `Cc1ccsc1CN(C(=O)c1ccc([N+](=O)[O-])cc1)C1CCS(=O)(=O)C1` (stereo not drawn) was -17.5% (inactive); that for `COc1ccc(Cn2c(O)cc(=O)[nH]c2=O)cc1` was -20.5% (inactive). Regarding `Oc1c(N=Nc2ccccn2)ccc2ccccc12`, the activity change, less the hit threshold is 7.7% (active). The value for `CCN(CC)c1ccc(/C=c2\sc3nnc(-c4ccccc4Cl)n3c2=O)cc1` was -31.7% (inactive); that for `O=C(NC(=S)NCCC1=CCCCC1)c1ccc(Br)o1` was 3.5% (active); that for `CCc1ccc(NC(=O)C(=O)NNC(=O)COc2cccc(OC)c2)cc1` was 14.3% (active). In the case of `C=CCc1cc(Cl)ccc1OCCOCCN(C)C`, the activity change, less the hit threshold is -18.7% (inactive). The same measure for `O=C1CCCN1C(=O)COc1ccccc1[N+](=O)[O-]`: -15.5% (inactive). The same measure for `CC/C(=N\NC(=S)Nc1cccc(C)c1)c1ccccc1`: -13% (inactive). In the case of `Cc1c(/C=C2\SC(=O)N(CC(=O)Nc3ccc4c(c3)OCO4)C2=O)c2ccccc2n1C`, the activity change, less the hit threshold is -15.7% (inactive).

With `c1ccc(CCCNc2ncnc3nc[nH]c23)cc1`, the activity change, less the hit threshold is 30.4% (active). The value for `N#Cc1ccccc1OCCN1C(=O)c2ccccc2C1=O` was -7.5% (inactive); that for `O=C(O)c1ccc(Cl)cc1Nc1nc2cc(Cl)ccc2o1` was -1.7% (inactive). The same measure for `CC1(C)CC(=O)c2c(nn(-c3ccccc3)c2-c2ccncc2)C1`: -16.4% (inactive); for `COc1ccc(-c2cc(C(=O)N3CCCC3)no2)cc1OC`: 2.6% (active); for `S=c1[nH]nc(-c2ccccn2)n1/N=C/c1ccc(-c2ccccc2Br)o1`: -12.9% (inactive).

For `Cn1c(NNC(=O)C(c2ccccc2)c2ccccc2)cc(=O)n(C)c1=O`, the activity change, less the hit threshold was -1.8% (inactive).

Consider `CSc1nc(=S)cc(C)[nH]1`, for which the activity change, less the hit threshold is -1.9% (inactive). `O=C(c1c(O)c2ccccc2oc1=O)C1CCCCC1`: the activity change, less the hit threshold is -4.8% (inactive).
